From PubChem
In the library only some 2.1% were active in any assay of this set; here they are far more common.
FUS yeast rescue: qHTS for Suppressors of FUS Proteinopathy: Primary screen using FUS-linked yeast assay; Potency, µM (titrated, usually from 76.6 µM), usual class: activators; S. cerevisiae FUS-expressing, growth rescue, OD600, 24 h; AID 1347120, 2019; hit rate 0.24% among 390,000;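 further: plate controls were DMSO vehicle for no effect and reference control for full effect; nearly all actives have a fitted effect of over 55% in size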
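Yeast expressing FUS under galactose induction, OD 0.005 in 2% galactose medium; compounds in a dilution series, 24 h at 30C. Growth rescue by absorbance at 600 nm; CP55940 positive control, DMSO negative.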
PTAP TSG101 blk: qHTS Assay for Iinhibitors of HIV-1 Budding by Blocking the Interaction of PTAP/TSG101; Tumor susceptibility gene 101 protein (Homo sapiens), Q99816; Fluorescence polarization, FITC-PTAP peptide / Tsg101 binding; Potency, µM (titrated, usually from 115 µM), inactives show top-dose activity change, negative = inhibition, hits mostly inhibitors; 340,000 tested, under 10 active; AID 493005, 2010; active means well fitted inhibition curve with a large enough effect in the main read-out, with a control signal flat, not every such curve was filed as active; inconclusive means small, poorly fitted or top-dose-only effect, or effect the other way, or a change in a side signal; inactive means no such curve, though single readings can be large or run the other way; further: % of control where 0% means no effect
Target sequence (Q99816 whole entry, looked up): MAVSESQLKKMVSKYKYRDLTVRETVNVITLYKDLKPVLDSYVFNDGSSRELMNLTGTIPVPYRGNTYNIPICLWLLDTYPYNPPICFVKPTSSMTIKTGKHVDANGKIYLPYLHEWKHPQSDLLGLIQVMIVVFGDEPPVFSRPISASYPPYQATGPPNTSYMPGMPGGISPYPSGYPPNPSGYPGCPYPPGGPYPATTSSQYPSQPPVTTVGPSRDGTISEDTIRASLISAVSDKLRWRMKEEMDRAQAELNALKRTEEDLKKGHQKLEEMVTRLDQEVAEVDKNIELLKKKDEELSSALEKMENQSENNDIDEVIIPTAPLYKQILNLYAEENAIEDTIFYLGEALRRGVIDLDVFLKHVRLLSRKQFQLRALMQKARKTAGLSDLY
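Compounds were pin-transferred onto Tsg101 binding domain (10 uM final) in HEPES pH 7.5 buffer, then FITC-PTAP peptide was added at 50 nM final. After 20 min at RT, polarization reported peptide displacement across a qHTS concentration series.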
Abeta rescue: qHTS for compounds that reverse cellular toxicity of Amyloid beta (A-beta) peptide in yeast: Primary Screen | Potency, µM (doses to about 46.1 µM), usual class: activators | hit rate 0.063% among 410,000 | yeast expressing A-beta42, growth rescue, OD600, 48 h; response scale: 0% DMSO, 100% iron-clioquinol control; further: nearly all actives have a fitted effect of over 55% in size
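Yeast A-beta toxicity model in growth medium with pinned compounds, 48 h at 30 C; growth read as absorbance at 600 nm. Normalized to FeCl3/clioquinol equimolar mix (positive) and DMSO (negative).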
TDP-43 yeast inh: qHTS of TDP-43 Inhibitors; TDP-43 expressing yeast growth rescue, BacTiter-Glo, 24 h; Potency, µM (series often up to 46.1 µM), inactives show at the highest dose growth rescue (activation), most hits filed as activators; hit rate 1.8% among 410,000; further: % of control where 0% means no effect; nearly all actives have a fitted effect of over 50% in size
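Yeast expressing TDP-43 (pregrown in raffinose, seeded at OD600=0.02 in galactose medium) exposed to compounds 24 hr at 30 deg C. Growth read by BacTiter-Glo luminescence; rescue of toxicity appears as increased signal.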
aSyn yeast inh: qHTS of alpha-syn Inhibitors | Yeast expressing alpha-synuclein, growth rescue, BacTiter-Glo, 24 h | Potency, µM (top dose mostly 46.1 µM), for inactives: at the top dose growth rescue (activation), actives largely listed as activators | AID 652106, 2013 | hit rate 0.14% among 370,000; further: % of control where 0% means no effect; nearly all actives have a fitted effect of over 65% in size
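Rescue of yeast growth: cells expressing toxic alpha-synuclein, induced in galactose at OD600 0.02, incubated with compound 24 h at 30 C. ATP luminescence quantified growth; inhibitors of toxicity appear as activators.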
An asterisk follows results filed as active; i = inactive; ? = inconclusive; . = not tested or not shown; [ ] = remark or other dose. Unless noted, the call rests on the fitted dose curve; in most records, active means well fitted curve in the direction sought with a large enough effect; inconclusive means small, poorly fitted or top-dose-only effect, or another doubt; inactive means no such curve, though single readings can be large; an effect the other way counts as inactive or inconclusive. Potency means the concentration at half of the fitted maximal effect.

SMILES | FUS yeast rescue | PTAP TSG101 blk | Abeta rescue | TDP-43 yeast inh | aSyn yeast inh
Cc1ccc(C)c2[nH]c(=O)c(CN(CCN3CCCC3)C(=O)Nc3cccc(Cl)c3)cc12 | 35µM* | 1% | ? | -6% | 5%
CCCOC(=O)c1cccc(Nc2nc(-c3cccnc3)nc3ccccc23)c1 | i | 4% | i | 22µM* | 10%
CC(=O)N1CC(c2ccccc2)C(c2ccc(Cl)cc2)=N1 (configuration not stated) | . | 1% | i | 11µM* | 11%
Cc1cc(O)c(-c2ccnc3cc(-c4ccccc4)nn23)cc1Cl | i | . | i | 2% | .
CCOc1ccc(CNC(=O)C2CCN(C(=O)c3sccc3-n3cccc3)CC2)cc1 | i | . | i | 13% | .
COc1ccccc1-c1cc(C(F)(F)F)nc(S(=O)(=O)CCCC(=O)NC(C)C)n1 | i | -6% | i | 4% | -2%
O=C(NCC1CCCO1)C(c1cccs1)N(C(=O)c1ccc(-c2ccccc2)[nH]1)C1CCCC1 (configuration not stated) | i | 2% | i | 20% | 14%
COc1cc(Nc2nc(-c3ccccc3)c3cc(C)ccc3n2)cc(OC)c1OC | i | -6% | i | 20µM* | -24%
Cc1nc2c(c(C)c1CCC(=O)Nc1cccc(C(F)(F)F)c1)c(=O)n(C)c(=O)n2C | i | . | i | 4% | .
CCC1=Nc2cc(C(=O)O)ccc2Sc2ccc(Cl)cc21 | i | -6% | i | 14µM* | -15%
NC(=O)CSc1oc(-c2cccs2)nc1S(=O)(=O)c1ccc(Br)cc1 | ? | . | i | 1% | .
Cc1ccc(C2=CC(c3ccccc3)n3ncnc3N2)c(C)c1 (configuration not stated) | i | -12% | ? | ? | 10%
CCOc1ccc(C(=O)NCC(=O)OCc2c(F)cccc2Cl)cc1 | . | 0% | i | 22µM* | 1%
OC(c1ccc(F)cc1)c1nc(-c2cccc(F)c2)cs1 (configuration not stated) | i | . | i | 11µM* | 17%
Cc1ccc(CNC(=O)c2ccc(CSCc3ccccc3C)o2)cc1 | i | . | i | ? | .
Cc1ccc(-c2cc(-c3nnc(SCC(=O)Nc4ccccc4-c4ccccc4)n3N)[nH]n2)cc1 | 18µM* | . | . | . | .
CC(C)c1ccc(C2=CC(c3cccc(Cl)c3)n3ncnc3N2)cc1 (configuration not stated) | i | . | i | 13µM* | .
O=C(NCCc1csc(-c2ccc(C(F)(F)F)cc2)n1)c1ccc(F)c(F)c1 | ? | . | i | 25µM* | -4%
Cc1ccc(Cl)cc1N1CCN(Cc2nc3c(c(=O)[nH]c(=O)n3C)n2Cc2ccccc2F)CC1 | i | 0% | i | 11µM* | -1%
COC(=O)c1ccccc1NC(=O)C1=CC(c2ccc(C)cc2)=NS(=O)(=O)N1C | i | . | i | 16% | .
CC(C)c1ccccc1NC(=O)CSc1nnc(COc2ccccc2)o1 | i | . | i | ? | .
CCOc1ccc(NC(=O)Cn2c(=O)n(CC(=O)NCc3ccccc3Cl)c(=O)c3sccc32)cc1 | ? | . | i | -36% | .
O=c1[nH][nH]c2c1[C@H](c1ccc(F)cc1)O[C@H](C1CCCCC1)C2 | ? | . | i | 32µM* | 1%
COc1ccc(S(=O)(=O)Nc2ccc3c(c2)C(=O)N([C@H](C)CO)C[C@H](C)[C@@H](CN(C)C(=O)Nc2ccc(F)cc2)OCCCC[C@H](C)O3)cc1 | 25µM* | . | i | 1% | 2%
CCn1cc(Br)c(C(=O)Nc2ccc(F)c(Cl)c2)n1 | i | -4% | i | 11µM* | 0%
SMILES | FUS yeast rescue | PTAP TSG101 blk | Abeta rescue | TDP-43 yeast inh | aSyn yeast inh
CC(OP(=O)(O)C(NC(=O)[C@H](Cc1ccc(O)cc1)NC(=O)OC(C)(C)C)C(C)C)C(=O)O (some centres not stated) | i | . | . | . | .
Cc1ccc(C2=CC(=O)C[C@H](c3ccc(Cl)cc3)C2)cc1 | i | 1% | i | 16µM* | 4%
O=C(c1ccccc1Cl)c1c(O)c2ccccc2oc1=O | i | 0% | i | -11% | -14%
O=C(CCc1nc2ccccc2s1)NCc1ccccc1F | i | -7% | 20µM* | 12% | -1%
Cc1ccccc1C(=O)N(C)[C@H]1C[C@H]2c3[nH]c4ccccc4c3CCN2C(=O)[C@H]1[C@H](C)O | i | . | i | ? | 2%
COC(=O)[C@]12C[C@H](CC(=O)NCCCCc3ccccc3)C(=O)N(Cc3ccc4c(c3)OCO4)C1=C[C@H](C(C)C)O[C@@H]2C1CC1 | 8.9µM* | . | . | . | .
CCOC(=O)c1sc(NNC(=O)c2ccc(F)cc2)nc1C | i | -5% | ? | 14µM* | ?
COc1cc2c(cc1OC)C(c1ccc(Cl)cc1)N(c1ccc(C)c(F)c1)C(=O)C2 (configuration not stated) | ? | . | i | 35µM* | .
Cc1c(C(=O)N(CCO)Cc2ccccc2)oc2c(F)cccc12 | i | -5% | i | ? | 15%
C/C(=N\NC(=S)NCc1ccccc1)c1ccc(Br)cc1 | i | 1% | ? | ? | 21%
COC/C=C/C1=CC(=O)C[C@H](c2ccc3c(c2)OCO3)C1 | i | . | i | 14µM* | 2%
O=C(N1CCc2ccccc2C1)n1cc(C(O)(c2ccccc2)c2ccccc2)nn1 | i | . | . | . | .
CCOC(=O)N/N=C\c1ccc([N+](=O)[O-])o1 | i | -11% | i | 11% | 2%
Cn1ccc2c(-c3cccc4ccccc34)cc3c(c21)C1CCC3O1 (configuration not stated) | ? | . | i | 16µM* | 14%
COc1ccc(C(C)=O)cc1COC(=O)C1CCN(C(=O)c2ccc(Cl)cc2)CC1 | ? | 0% | i | 20µM* | 1%[1.84 µM]
Cc1c(C)n(Cc2ccc(-c3ccccc3C(=O)O)cc2)c2ccc(C(=O)N[C@@H](C)c3ccc(Br)cc3)cc12 | i | . | . | . | .
Cc1ccc(C)n1-c1sccc1C(=O)O | 13µM* | -6% | i | -12% | 3%
COc1ccccc1CCNC(=O)c1ccc2c(c1)c(C)c(C)n2C | ? | . | i | ? | .
COc1ccc(-c2noc(CSc3nnc(-c4ccc(Cl)cc4)n3C)n2)cc1OC | ? | . | i | ? | .
COc1ccccc1OCC(=O)Sc1ccc(C)cc1 | i | -9% | i | ? | 25%
OCCCc1cn(-c2ccccc2)c2ccccc12 | i | -2% | i | 13µM* | 24%
O=C(c1cc(COc2ccc(F)cc2Cl)on1)N1CCN(C2CCCC2)CC1 | i | -6% | i | -3% | -6%
CCC(=O)NC(=S)Nc1cccc(NC(=O)c2ccccc2C)c1 | i | -13% | i | 3% | 11%
CCn1c(C(=O)N2CCC(C(=O)N3CCN(c4ccc(OC)cc4)CC3)CC2)cc2sccc21 | i | . | i | 22µM* | .
COC(=O)[C@]12C[C@H](CC(=O)N3CCCC3)C(=O)N(Cc3ccc4c(c3)OCO4)C1=C[C@H](C(C)C)O[C@@H]2C1CC1 | i | . | . | . | .
Oc1c(-c2cc(-c3ccco3)[nH]n2)ccc2ccccc12 | i | -1% | i | 10µM* | -31%
